# Measured values reported in PubChem BioAssay (NCI).
# Compounds without any hit were thinned out: in the full panel of roughly 83,000, 20% have a hit.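 Interpretation: 100, growth as untreated; towards 0, rising growth inhibition; 0, no net growth; 0 to -100, cell death. Compounds scoring below 10 were considered active.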 Values without a mark were called inactive. Active and inactive are the calls of the source.
# What was measured:
# Test in all cases: NCI-60 one-dose screen, 48 h (100 = growth as untreated, 0 = no growth, -100 = all killed)
# Conditions in all cases: 10 µM unless noted
# [1] = test system: HCT-15 colon
# [2] = test system: HT29 colon
# [3] = test system: SNB-75 CNS
# [4] = test system: SNB-19 CNS
# [5] = test system: U251 CNS
# [6] = test system: PC-3 prostate
# [7] = test system: SK-MEL-5 melanoma
# [8] = test system: UACC-62 melanoma
# [9] = test system: SK-MEL-28 melanoma
# [10] = test system: LOX IMVI melanoma
Structure (SMILES),growth [1],growth [2],growth [3],growth [4],growth [5],growth [6],growth [7],growth [8],growth [9],growth [10]
COc1ccc(C(=O)c2sc3nc4c(cc3c2N)CCCC4)cc1OC,31.2%,19%,49.3%,71.3%,39.9%,50.8%,-11.4% (active),36.2%,47.3%,
CCOC(=O)C(=Cc1ccccc1F)C(=O)OCC,86.9%,103%,83.4%,104%,,87.6%,92.8%,94.9%,104%,86.4%
CN(C)CCOc1ccc(-c2nc3ccc(-c4nc5ccc(N6CCN(C)CC6)cc5[nH]4)cc3[nH]2)cc1,101%,42.4%,89.8%,69.4%,,76.2%,37.5%,2.8% (active),45.3%,67.9%
COc1ccc(C2CC(=O)Nc3c2c(C)nn3-c2nc3ccccc3[nH]2)cc1 (stereo unspecified),99.6%,103%,103%,113%,103%,38.7%,95.5%,104%,105%,
COc1c(C2CC(=O)Nc3c2cnn3Cc2ccco2)cc2c(c1OC)OCO2 (stereo unspecified),18.5%,11.2%,8.9% (active),50.6%,20.4%,24.6%,3.98% (active),35.4%,40.7%,
CN[C@@]12CC3(C=CC(=O)C=C3)O[C@]1(Cc1ccc(OC)cc1)N(C)C(=O)N2,-47.9% (active),8.19% (active),74.3%,92.2%,,66.8%,77.1%,54.7%,46.7%,10.3%
COc1ccccc1-c1ccc2c(N)c(C(=O)c3ccc4c(c3)OCO4)sc2n1,38.8%,47%,85.1%,82.1%,63.7%,,56.6%,42%,71.3%,58%
COc1cc(C2CC(=O)Nc3c2c(C)nn3-c2nc3ccccc3[nH]2)cc(OC)c1OC (stereo unspecified),101%,109%,86.9%,93.4%,102%,75.2%,99.7%,97.2%,103%,
COc1cc(-c2cnc3nonc3n2)c(OC)c2c1OCO2,87.5%,104%,95.7%,108%,93.5%,76.2%,96.2%,106%,111%,
Cc1nn(-c2nc3ccccc3[nH]2)c2c1C(c1ccc3c(c1)OCO3)CC(=O)N2 (stereo unspecified),47.6%,34.7%,39.8%,49%,30.5%,21.6%,12.4%,27.3%,82.3%,
CC1(C)OCC2OC3(C(=O)O)OC(C)(C)OC3C2O1 (stereo unspecified),99.6%,108%,89.2%,100%,,106%,105%,111%,124%,84.5%
COc1cc(C2CC(=O)c3c(C)nn(-c4nc5ccccc5[nH]4)c3C2)cc(OC)c1OC (stereo unspecified),87%,74.2%,-24.8% (active),71.8%,30%,72.2%,87.1%,90.8%,86.5%,
COC1C/C(=N\O)C2OC(c3ccccc3)OCC2O1 (stereo unspecified),97.8%,113%,66.1%,94.3%,,100%,102%,96.5%,101%,101%
C[C@H](CCC(=O)O)[C@H]1CC[C@H]2[C@@H]3CC[C@@H]4/C(=C\c5ccco5)C(=O)/C(=C\c5ccco5)C[C@]4(C)[C@H]3CC[C@]12C,28.5%,59.6%,101%,79%,,52.6%,47.4%,17.2%,44.3%,31.6%
COc1ccc(-c2c(C)noc2-c2ccc(O)cc2O)cc1,68.8%,102%,90.9%,104%,93.8%,71.8%,80.4%,90.7%,105%,
Nc1cc2nc3ccccc3sc-2cc1=O,55.2%,94.1%,109%,91.7%,,50.8%,31.3%,17.2%,46.5%,11%
CCC(C)[C@@H]1NC(=O)[C@@H]2CCCN2C(=O)[C@H](Cc2ccccc2)NC(=O)[C@@H]2CCCN2C(=O)[C@H](Cc2ccccc2)NC(=O)[C@@H]2CCCN2C(=O)[C@H](Cc2ccccc2)NC1=O (stereo partly specified),103%,113%,76.7%,103%,,90.7%,100%,99.9%,95%,103%
Nc1cc(-c2nc3sccn3c2-c2ccnc(NCCCNS(=O)(=O)c3ccc(F)cc3)n2)ccc1F,28.3%,17.8%,68.7%,88%,,48.6%,27.2%,21.2%,50.7%,34.1%
COc1ccc(-n2c(C)nc3c(c(C)nn3-c3ccccc3)c2=O)cc1,7.97% (active),-15.6% (active),26.7%,60.7%,,26.7%,-17.1% (active),51.6%,67.4%,16.6%
O=C1Nc2ccccc2/C1=C/C(=N/c1nnc(-c2ccc(Cl)cc2)s1)c1ccccc1,3.35% (active),-56.3% (active),76.4%,100%,,75.7%,78.3%,51.7%,61.2%,-79.3% (active)
CCc1ccccc1NC(=O)c1sc2nc3c(cc2c1N)C(=O)CCC3,31.2%,8.59% (active),-15.4% (active),68.9%,,18%,30.7%,34.3%,43.7%,42.6%
O=S(=O)(Nc1ccc(Cl)cc1Cl)c1ccc(-c2cnc(C3CC3)o2)cc1,24.3%,1.27% (active),5.51% (active),43.6%,,28.1%,8.59% (active),35.3%,55.3%,43.3%
O=C1/C(=C/c2ccc(Cl)cc2Cl)CN(S(=O)(=O)c2ccccc2)C/C1=C\c1ccc(Cl)cc1Cl,-14.7% (active),-27.5% (active),27.8%,39.1%,,6.14% (active),47.5%,2.57% (active),34.4%,-58.7% (active)
O=C(NC(Cc1ccccc1)C(=O)CCl)OCc1ccccc1 (stereo unspecified),58.6%,53.6%,83.7%,82.2%,,67.5%,75.9%,68%,85.8%,-7.12% (active)
COc1ccc(-c2nc(Nc3cc(C)[nH]n3)c3ccccc3n2)cc1,42.4%,17.4%,-33.5% (active),53.8%,,57.2%,69%,52.9%,61.5%,13.7%
O=C(O)C(O)C(O)C(=O)O.[NH-]C1CCCCC1[NH-].[Pt+2] (stereo unspecified),103%,111%,80.8%,101%,,106%,103%,100%,95.1%,112%
Cc1noc(C)c1-c1cc(O)cc(C(O)c2ccccc2)c1 (stereo unspecified),36.7%,34.6%,-13.2% (active),52.7%,,48.4%,54.2%,31.6%,61.2%,27.3%
NC(CC(=O)O)C(=O)OCc1ccccc1 (stereo unspecified),95.1%,115%,65.5%,101%,,103%,97.8%,94.5%,99.1%,107%
O=C1NC(=O)C(CC(=O)n2c(-c3ccccc3)nc3ccccc32)C(=O)N1,100%,111%,71.1%,89.6%,,100%,101%,94.3%,108%,97.2%
